Test results from the supplement of paper PMC10849652.
Of roughly 8,800 targets only a part is listed; those with a hit were picked by preference. About 0.5% of all pairs of compound and target were hits.

compound: C1=CC=C(C=C1)[C@H](COC2=CC3=C(C=C2)NC(=O)N3)NC(=O)C4=CC=CN(C4=O)CC5=CC(=C(C=C5)F)F; experiment: log2 fold change, soluble protein after heating vs DMSO (PISA); higher = thermal stabilisation; K562 lysate, 10 uM; active = over 0.2 and 3.5 SD of the protein, either way, in both replicates (recomputed)
Method in brief: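 Thermal stability, expressed as log-two fold change relative to solvent controls, is given from duplicates. Crude K562 extract in PBS pH 7.4 with 1 mM MgCl2, at 1 mg/mL protein, was treated with 10 μM compound for 30 min and heated in aliquots for 3 min across 48°C-58°C. After pooling, adjustment to 0.5% NP-40 at 4°C and centrifugation at 21,000xg for 90 min, supernatant protein was measured by TMTpro 16plex LC-MS/MS with channel sums equalised.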

Sequence of UniProt P06732 (P06732 whole entry, looked up): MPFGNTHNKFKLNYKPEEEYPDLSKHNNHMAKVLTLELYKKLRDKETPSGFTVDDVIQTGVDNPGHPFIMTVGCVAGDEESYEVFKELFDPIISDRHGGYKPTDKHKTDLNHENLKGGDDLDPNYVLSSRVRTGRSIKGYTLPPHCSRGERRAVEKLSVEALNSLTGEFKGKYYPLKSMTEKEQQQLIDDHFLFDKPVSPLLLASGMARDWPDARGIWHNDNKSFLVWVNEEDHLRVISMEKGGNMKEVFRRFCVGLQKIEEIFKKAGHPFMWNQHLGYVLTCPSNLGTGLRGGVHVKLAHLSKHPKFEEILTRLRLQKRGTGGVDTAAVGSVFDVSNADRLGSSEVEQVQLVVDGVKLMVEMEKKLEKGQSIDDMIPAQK
Sequence of UniProt Q14019 (Q14019 whole entry, looked up): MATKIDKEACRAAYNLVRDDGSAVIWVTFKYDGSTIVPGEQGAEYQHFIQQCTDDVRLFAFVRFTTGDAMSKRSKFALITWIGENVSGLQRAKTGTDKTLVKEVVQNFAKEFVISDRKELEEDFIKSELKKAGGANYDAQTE
Sequence of UniProt Q86Y56 (Q86Y56 whole entry, looked up): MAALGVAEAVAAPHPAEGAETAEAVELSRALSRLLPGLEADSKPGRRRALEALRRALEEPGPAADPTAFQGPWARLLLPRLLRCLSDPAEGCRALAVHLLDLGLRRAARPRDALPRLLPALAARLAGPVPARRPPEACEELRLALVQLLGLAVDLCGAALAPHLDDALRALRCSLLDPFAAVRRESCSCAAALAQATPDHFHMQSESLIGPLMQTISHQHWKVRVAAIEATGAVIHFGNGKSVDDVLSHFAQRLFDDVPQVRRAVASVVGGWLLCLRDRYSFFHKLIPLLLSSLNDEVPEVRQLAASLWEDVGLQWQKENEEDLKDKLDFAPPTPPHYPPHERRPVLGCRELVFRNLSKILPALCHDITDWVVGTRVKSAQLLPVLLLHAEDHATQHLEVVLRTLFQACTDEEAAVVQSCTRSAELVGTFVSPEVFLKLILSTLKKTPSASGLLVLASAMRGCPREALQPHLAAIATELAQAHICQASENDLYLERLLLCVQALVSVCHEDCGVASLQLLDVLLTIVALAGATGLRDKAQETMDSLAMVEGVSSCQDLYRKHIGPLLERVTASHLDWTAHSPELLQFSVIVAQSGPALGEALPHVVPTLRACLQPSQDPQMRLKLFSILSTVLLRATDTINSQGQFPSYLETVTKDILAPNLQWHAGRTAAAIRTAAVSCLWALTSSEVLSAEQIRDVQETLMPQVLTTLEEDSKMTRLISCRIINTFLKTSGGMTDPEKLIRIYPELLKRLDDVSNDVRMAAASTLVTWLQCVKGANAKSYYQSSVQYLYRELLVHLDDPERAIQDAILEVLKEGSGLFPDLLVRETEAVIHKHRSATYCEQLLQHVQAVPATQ
Sequence of UniProt P68400 (P68400 whole entry, looked up): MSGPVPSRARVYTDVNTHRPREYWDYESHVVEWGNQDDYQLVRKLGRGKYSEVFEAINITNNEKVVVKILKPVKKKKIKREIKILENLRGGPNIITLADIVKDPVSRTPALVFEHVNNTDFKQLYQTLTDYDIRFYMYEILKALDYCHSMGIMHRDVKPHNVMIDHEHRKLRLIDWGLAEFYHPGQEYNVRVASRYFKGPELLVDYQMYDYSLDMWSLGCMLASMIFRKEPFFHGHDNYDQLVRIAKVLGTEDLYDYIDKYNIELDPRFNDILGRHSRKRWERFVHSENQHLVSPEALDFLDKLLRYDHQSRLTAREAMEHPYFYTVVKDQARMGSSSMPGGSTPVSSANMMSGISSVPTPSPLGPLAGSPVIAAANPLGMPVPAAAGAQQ
Sequence of UniProt P33240 (P33240 whole entry, looked up): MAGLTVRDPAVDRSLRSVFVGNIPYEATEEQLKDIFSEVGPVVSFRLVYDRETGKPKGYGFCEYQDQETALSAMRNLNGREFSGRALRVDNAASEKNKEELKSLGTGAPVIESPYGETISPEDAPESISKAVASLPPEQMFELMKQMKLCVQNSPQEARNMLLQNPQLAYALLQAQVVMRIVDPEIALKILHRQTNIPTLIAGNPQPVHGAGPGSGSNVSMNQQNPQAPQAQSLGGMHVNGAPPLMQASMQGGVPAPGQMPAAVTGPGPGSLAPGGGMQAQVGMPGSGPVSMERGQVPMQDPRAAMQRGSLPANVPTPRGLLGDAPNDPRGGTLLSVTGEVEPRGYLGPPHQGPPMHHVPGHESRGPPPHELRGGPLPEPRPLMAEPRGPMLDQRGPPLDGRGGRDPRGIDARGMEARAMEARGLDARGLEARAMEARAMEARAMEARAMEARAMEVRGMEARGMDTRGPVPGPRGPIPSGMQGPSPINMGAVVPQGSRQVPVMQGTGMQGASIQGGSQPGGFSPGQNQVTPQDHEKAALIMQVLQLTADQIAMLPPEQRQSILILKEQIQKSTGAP
Sequence of UniProt Q9H3Z4 (Q9H3Z4 whole entry, looked up): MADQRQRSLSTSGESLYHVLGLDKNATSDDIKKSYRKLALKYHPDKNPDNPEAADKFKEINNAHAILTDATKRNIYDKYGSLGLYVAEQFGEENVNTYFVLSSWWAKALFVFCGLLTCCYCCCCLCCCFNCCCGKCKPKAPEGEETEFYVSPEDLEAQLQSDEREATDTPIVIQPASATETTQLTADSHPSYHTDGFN
Sequence of UniProt O75153 (O75153 whole entry, looked up): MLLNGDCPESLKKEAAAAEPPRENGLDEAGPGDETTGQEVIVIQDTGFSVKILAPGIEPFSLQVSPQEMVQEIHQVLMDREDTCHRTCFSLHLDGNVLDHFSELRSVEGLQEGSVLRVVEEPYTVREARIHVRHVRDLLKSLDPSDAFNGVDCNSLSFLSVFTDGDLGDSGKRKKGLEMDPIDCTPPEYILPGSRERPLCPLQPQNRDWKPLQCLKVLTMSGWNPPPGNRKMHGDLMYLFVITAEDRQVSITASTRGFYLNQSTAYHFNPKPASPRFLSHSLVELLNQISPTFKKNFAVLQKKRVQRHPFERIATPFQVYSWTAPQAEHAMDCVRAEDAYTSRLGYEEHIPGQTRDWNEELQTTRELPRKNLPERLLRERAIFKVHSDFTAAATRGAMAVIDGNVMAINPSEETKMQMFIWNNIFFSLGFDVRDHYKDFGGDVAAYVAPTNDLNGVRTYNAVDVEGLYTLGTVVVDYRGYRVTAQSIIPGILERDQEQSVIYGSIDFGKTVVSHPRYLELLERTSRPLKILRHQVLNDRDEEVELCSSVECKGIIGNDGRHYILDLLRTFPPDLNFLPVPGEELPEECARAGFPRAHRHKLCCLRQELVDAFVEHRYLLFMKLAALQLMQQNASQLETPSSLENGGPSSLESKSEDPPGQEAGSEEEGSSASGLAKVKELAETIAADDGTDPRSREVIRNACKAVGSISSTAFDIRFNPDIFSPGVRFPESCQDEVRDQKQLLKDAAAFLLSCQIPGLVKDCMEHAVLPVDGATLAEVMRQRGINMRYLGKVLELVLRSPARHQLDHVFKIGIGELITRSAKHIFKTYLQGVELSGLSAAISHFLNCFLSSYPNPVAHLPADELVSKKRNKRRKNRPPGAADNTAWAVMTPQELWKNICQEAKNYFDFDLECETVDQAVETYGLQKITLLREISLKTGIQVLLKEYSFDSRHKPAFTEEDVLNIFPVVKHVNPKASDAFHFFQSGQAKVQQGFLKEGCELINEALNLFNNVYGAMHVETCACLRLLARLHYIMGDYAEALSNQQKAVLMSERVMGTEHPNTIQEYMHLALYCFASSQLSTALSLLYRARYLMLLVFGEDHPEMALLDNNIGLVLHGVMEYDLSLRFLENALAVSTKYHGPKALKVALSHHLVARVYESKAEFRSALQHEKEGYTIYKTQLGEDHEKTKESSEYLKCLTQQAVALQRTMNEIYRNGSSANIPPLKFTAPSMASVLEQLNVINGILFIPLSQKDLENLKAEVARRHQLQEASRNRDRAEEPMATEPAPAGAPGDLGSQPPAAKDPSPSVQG
Sequence of UniProt O14757 (O14757 whole entry, looked up): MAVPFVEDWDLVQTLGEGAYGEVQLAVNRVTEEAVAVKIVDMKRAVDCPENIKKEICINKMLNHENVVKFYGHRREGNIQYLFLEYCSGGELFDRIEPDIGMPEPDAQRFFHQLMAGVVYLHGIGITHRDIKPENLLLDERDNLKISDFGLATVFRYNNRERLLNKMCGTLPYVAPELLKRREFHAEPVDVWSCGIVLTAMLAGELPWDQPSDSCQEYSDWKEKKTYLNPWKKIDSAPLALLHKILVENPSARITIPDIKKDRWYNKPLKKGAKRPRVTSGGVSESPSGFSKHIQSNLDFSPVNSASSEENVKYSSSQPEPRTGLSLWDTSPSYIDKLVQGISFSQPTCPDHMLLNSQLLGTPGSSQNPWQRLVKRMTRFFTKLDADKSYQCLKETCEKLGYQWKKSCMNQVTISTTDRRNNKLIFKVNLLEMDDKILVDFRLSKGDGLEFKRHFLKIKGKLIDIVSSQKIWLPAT
Sequence of UniProt Q9Y600 (Q9Y600 whole entry, looked up): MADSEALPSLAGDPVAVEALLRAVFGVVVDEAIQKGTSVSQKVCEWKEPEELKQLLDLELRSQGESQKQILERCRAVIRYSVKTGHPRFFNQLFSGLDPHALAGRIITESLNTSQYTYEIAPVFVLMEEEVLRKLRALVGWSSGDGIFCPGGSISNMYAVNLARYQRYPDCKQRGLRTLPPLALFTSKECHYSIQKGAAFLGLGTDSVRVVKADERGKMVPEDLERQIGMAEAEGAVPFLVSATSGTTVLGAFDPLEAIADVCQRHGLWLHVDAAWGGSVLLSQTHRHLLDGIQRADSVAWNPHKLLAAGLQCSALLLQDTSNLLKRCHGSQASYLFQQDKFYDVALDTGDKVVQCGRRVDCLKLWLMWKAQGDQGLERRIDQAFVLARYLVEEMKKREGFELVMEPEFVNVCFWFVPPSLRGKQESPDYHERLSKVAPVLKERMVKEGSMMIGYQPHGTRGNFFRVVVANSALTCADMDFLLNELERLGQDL
Sequence of UniProt P61024 (P61024 whole entry, looked up): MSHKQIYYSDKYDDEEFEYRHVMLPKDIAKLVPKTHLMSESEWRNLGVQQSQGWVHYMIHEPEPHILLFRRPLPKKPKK

Target | log2 fold change
DNAAF5 (UniProt Q86Y56) | -0.054 (inactive)
CSTF2 (UniProt P33240) | -0.027 (inactive)
CLUH (UniProt O75153) | 0.03 (inactive)
CKM (UniProt P06732) | 0.008 (inactive)
DDB2 (UniProt Q92466) | -0.025 (inactive)
DIAPH3 (UniProt Q9NSV4) | -0.09 (inactive)
DCTN1 (UniProt Q14203) | -0.018 (inactive)
CSNK2A1 (UniProt P68400) | -0.004 (inactive)
CTPS1 (UniProt P17812) | -0.02 (inactive)
DNAJC5 (UniProt Q9H3Z4) | 0.032 (inactive)
CKS1B (UniProt P61024) | 0.017 (inactive)
CSAD isoform 3 (UniProt Q9Y600) | -0.081 (inactive)
COTL1 (UniProt Q14019) | -0.018 (inactive)
DDX54 isoform 2 (UniProt Q8TDD1) | -0.131 (inactive)
CNOT4 isoform 6 (UniProt O95628) | -0.042 (inactive)
CLPB isoform 2 (UniProt Q9H078) | -0.031 (inactive)
CNDP2 (UniProt Q96KP4) | 0.017 (inactive)
CLIC2 (UniProt O15247) | -0.022 (inactive)
CHEK1 (UniProt O14757) | 0.025 (inactive)
CIC (UniProt I3L1Q4) | 0.006 (inactive)
DPY19L3 (UniProt Q6ZPD9) | 0.183 (inactive)
CWC22 (UniProt Q9HCG8) | -0.033 (inactive)
CTPS2 (UniProt Q9NRF8) | -0.001 (inactive)
